This note sets out measurements from PubChem BioAssay.

Active and inactive are the calls of the source. Unless noted, the rule behind the calls is not given here.

Assay [1] concerns Aerobactin synthetase IucA (Klebsiella pneumoniae). In words: inhibition of K. pneumoniae IucA enzyme – biochemical, Tocris library, absorbance (AID 1345561).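 Note: 100% = enzyme without compound and 0% = no enzyme.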 The conditions noted are these: purified IucA enzyme assay, absorbance (OD) read-out; stronger effect = lower value;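 tested at 8 µM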.
The nature of assay [2]: viability loss with induced miR-34 in A549 – imaging, A549 dox-inducible miR-34, nuclei and caspase counts, primary screen (AID 1347080;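 active = compounds whose cell count with miR-34 switched on is under 0.7 times the count with it off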). Particulars: A549 miR-34 inducible, Hoechst nuclei count, 48 h.
Assay [3] is described as follows: galactose survival enhancers in mitochondrial complex I cybrids – cell-based, galactose medium, ATP luminescence, primary screen (AID 1645843;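 active = z-score of at least 1.8 in each of two replicates, scored against plate mean and spread of sample wells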;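 note: positive z means more ATP and so rescue of galactose-driven cybrid death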). Particulars: complex I mutant cybrid cells, 72 h, stronger effect = higher value.
Assay [4] deals with Aerobactin synthetase IucA (Klebsiella pneumoniae hvKP1). In words: IucA enzyme inhibition, primary screen, biochemical, Spectrum library (AID 1346200).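 Note: 100% = wells without compound and 0% = wells lacking enzyme.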 Particulars: malachite green pyrophosphate, A620, at 8 µM, stronger effect = lower value.

Regarding `O=C1CN=C(c2cccc(Br)c2)c2oc3ccccc3c2N1`, the remaining activity – broadly, the signal under treatment as a percentage of the control signal – in assay [1] is 121% (inactive). Moreover, the fold change was 1.01 (inactive) in assay [2] (stronger effect = lower value, cell number ratio, induced over uninduced) and 1.75 in assay [2] (measured here: relative caspase fold change +Dox/-Dox). Moreover, the cell count in assay [2] (measured here: total cells with miR-34 induction, stronger effect = lower value) came to 2110; in assay [2] (measured here: total cells without miR-34 induction), 2080. Besides, in assay [3], the z-score was -0.285 (inactive).

Take `Oc1cc2c(cc1O)C1c3ccc(O)c(O)c3OCC1(O)C2` (stereo not drawn): the activity remaining in assay [4] was 109% (inactive).

Consider `OCC(S)CS` (stereo not drawn), for which the activity remaining in assay [4] was 91.4% (inactive).

As for `COc1ccc(-c2coc3cc(O)ccc3c2=O)cc1`, in assay [4], the activity remaining was 109% (inactive).

Take `COc1ccc2c(c1OC)OC[C@@H](c1ccc(OC)c(OC)c1OC)C2`: in assay [4], the activity remaining is 95.9% (inactive).

Turning to `Cc1cc(O)cc(C)c1Cl`, in assay [4], the activity remaining is 94.5% (inactive).

As to `COc1c2occc2c(OC)c2c(=O)cc(C)oc12`, the activity remaining in assay [4] is 116% (inactive).

As to `CC1=C2C(=CO[C@H](C)[C@H]2C)C(=O)C(C(=O)O)=C1O`, the activity remaining in assay [4] is 94.3% (inactive).

Take `CO/N=C(/C(=O)N[C@@H]1C(=O)N2C(C(=O)O)=C(CSc3nc(=O)c(O)nn3C)CS[C@H]12)c1csc(N)n1`: the activity remaining in assay [4] is 110% (inactive).

Regarding `COc1ccc2c(c1)OC[C@@H](Cc1ccc(OC)c(OC)c1)[C@H]2O`, the activity remaining in assay [4] is 109% (inactive).

On to `OC(c1cc(C(F)(F)F)nc2c(C(F)(F)F)cccc12)C1CCCCN1` (stereo not drawn), for which the activity remaining in assay [4] was 120% (inactive).

Regarding `COc1c2ccoc2nc2c(OC)c(OCC(O)C(C)(C)O)ccc12` (stereo not drawn), in assay [4], the activity remaining is 98% (inactive).

For the compound `CN(C)CCN(Cc1ccccc1)c1ccccn1`, in assay [4], the activity remaining is 109% (inactive).

For the compound `C[N+](C)(C)CCOP(=O)([O-])OP(=O)(O)OC[C@H]1OC(n2ccc(N)nc2=O)[C@H](O)[C@@H]1O` (stereo partly drawn), in assay [4], the activity remaining is 118% (inactive).

Regarding `O=S(=O)(O)CCS`, the activity remaining in assay [4] is 118% (inactive).

As to `CC1(C)C=CC(=O)[C@@]2(C)C1CC(=O)[C@]1(C)C2CC[C@@]2(C)[C@H](c3ccoc3)OC(=O)C3OC321` (stereo partly drawn), the activity remaining in assay [4] was 123% (inactive).

Regarding `CC1CCC2(OC1)OC1CC3C4CC[C@H]5C[C@@H](O)CC[C@]5(C)C4CC(=O)[C@]3(C)C1C2C` (stereo partly drawn), the activity remaining in assay [4] is 94.1% (inactive).

With `CC12CC[C@H](CC1=O)C2(C)C`, the activity remaining in assay [4] is 104% (inactive).

Regarding `CCCc1cc(=O)[nH]c(=S)[nH]1`, the activity remaining in assay [4] is 120% (inactive).

In the case of `Cc1cc(=O)c2c(O)cc(O)c(C)c2o1`, in assay [4], the activity remaining is 99.3% (inactive).

`CC(=O)O[C@H]1C[C@@H](OC(C)=O)C(C)(C)C2CC(=O)[C@]3(C)C(CC[C@@]4(C)[C@H](c5ccoc5)OC(=O)[C@H]5O[C@]543)[C@]21C` (stereo partly drawn): the activity remaining in assay [4] is 107% (inactive).

In the case of `CN1CCCN=C1COC(=O)C(O)(c1ccccc1)C1CCCCC1` (stereo not drawn), the activity remaining in assay [4] was 108% (inactive).

For `COc1c(O)cc2c(c1O)[C@H]1O[C@H](CO)[C@@H](O)[C@H](O)[C@@H]1OC2=O`, the activity remaining in assay [4] was 112% (inactive).

For `COc1ccc2cc1Oc1ccc(cc1)C[C@H]1c3c(cc4c(c3Oc3cc5c(cc3OC)CCN(C)[C@@H]5C2)OCO4)CCN1C`, the activity remaining in assay [4] was 115% (inactive).

`COc1cccc(O)c1O`: in assay [4], the activity remaining is 110% (inactive).

On to `C=C1C2CC[C@@]3(C)[C@H](c4ccoc4)OC(=O)C[C@]13O[C@H]1C[C@H](OC(C)=O)C(C)(C)[C@H](CC(=O)OC)[C@@]21C`, for which the activity remaining in assay [4] is 98.7% (inactive).

As to `O=c1ccc2ccc(O)cc2o1`, in assay [4], the activity remaining was 94.5% (inactive).

As for `C[C@]12CCC3c4ccc(O)cc4CCC3C1CC[C@@H]2OC(=O)CCC1CCCC1` (stereo partly drawn), in assay [4], the activity remaining was 124% (inactive).

Consider `CC(=O)Oc1ccc(-c2cc(=O)c3c(OC(C)=O)cc(OC(C)=O)cc3o2)cc1`, for which the activity remaining in assay [4] was 122% (inactive).

Take `Oc1c(Cl)cc(Cl)cc1Sc1cc(Cl)cc(Cl)c1O`: the activity remaining in assay [4] is 118% (inactive).

Consider `CC[C@@H](C(=O)C(C)[C@@H](O)[C@H](C)CCc1ccc(C)c(O)c1C(=O)O)C1OC(CC)(C2CC[C@](O)(CC)[C@H](C)O2)C[C@@H]1C` (stereo partly drawn), for which, in assay [4], the activity remaining was 111% (inactive).

With `CC1=NN(c2ccccc2)C(=O)C1`, the activity remaining in assay [4] is 120% (inactive).

For the compound `O=C(O[C@@H]1Cc2c(O)cc(O)cc2O[C@@H]1c1cc(O)c(=O)c2c(O)c(O)cc([C@H]3Oc4cc(O)cc(O)c4C[C@H]3OC(=O)c3cc(O)c(O)c(O)c3)c2c1)c1cc(O)c(O)c(O)c1`, the activity remaining in assay [4] was 108% (inactive).

Turning to `CC(=O)NCCCS(=O)(=O)O`, the activity remaining in assay [4] is 103% (inactive).

In the case of `CC(=O)Nc1ccc(OC(=O)c2ccccc2O)cc1`, the activity remaining in assay [4] was 101% (inactive).

As to `CC(C)(CO)C(O)C(=O)NCCCO` (stereo not drawn), in assay [4], the activity remaining is 118% (inactive).

`COC(=O)C1=CO[C@@H](O[C@@H]2O[C@H](CO)[C@@H](O)[C@H](O)[C@H]2O)[C@H]2C1C(=O)C[C@@H]2C` (stereo partly drawn): in assay [4], the activity remaining was 112% (inactive).

On to `CC(=O)Nc1c(I)cc(I)c(C(=O)O)c1I`, for which the activity remaining in assay [4] is 119% (inactive).
